Residue numbers refer to the chain shown, from its start.

Holding throughout (assay): MITOMI; MITOMI, 295 K (22 C); buffer, salt and pH not stated in the material; high values mean tight binding
What all share (settings): protein: ivt; label: fluorescent; dsDNA, one strand shown

For assay [1], the target named is T1, MarA wild type (WQR) (Escherichia coli, UniProt P0ACH5 1-127).
T1 sequence: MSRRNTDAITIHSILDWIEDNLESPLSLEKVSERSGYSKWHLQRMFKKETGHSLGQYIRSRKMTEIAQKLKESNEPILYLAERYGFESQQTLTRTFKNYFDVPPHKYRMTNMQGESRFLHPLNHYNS
The essentials:
(§1)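 Each fluorescently labelled MarA protein variant, made by in vitro transcription and translation with the RTS E. coli HY kit plus tRNA-lys-bodipy-fl, was tested by MITOMI against 64 synthesized mar binding site variants. Protein and DNA fluorescence were read on Genepix at 295K. Association constants, measured by MITOMI, are reported for each site relative to the highest-affinity site for the same protein variant.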

The target in assay [2] is T2, MarA RQR (Escherichia coli, UniProt P0ACH5 1-127, W40R).
T2 sequence: T1 sequence with W40R
In outline:
as §1

In assay [3] the target is T3, MarA RTR (Escherichia coli, UniProt P0ACH5 1-127, W40R;Q43T).
T3 sequence: T1 sequence with W40R, Q43T
The essentials: as §1

Assay [4] has as its target T4, MarA SAR (Escherichia coli, UniProt P0ACH5 1-127, W40S;Q43A).
T4 sequence: T1 sequence with W40S, Q43A
The essentials:
as §1

Assay [5] addresses T5, MarA TRR (Escherichia coli, UniProt P0ACH5 1-127, W40T;Q43R).
T5 sequence: T1 sequence with W40T, Q43R
In outline:
as §1

On to ATGGCTCGTTTTGCTAAAT, for which the binding signal is 0.35 Ka relative to the best site of the variant in assay [1]; 0.759 Ka relative to the best site of the variant in assay [2]; 0.904 Ka relative to the best site of the variant in assay [3]; 0.656 Ka relative to the best site of the variant in assay [4]; 0.362 Ka relative to the best site of the variant in assay [5].

ATGAACCGTTTTGCTAAAT: the binding signal in assay [1] was 0.224 Ka relative to the best site of the variant; in assay [2] it was 0.104 Ka relative to the best site of the variant; in assay [3], 0.204 Ka relative to the best site of the variant; in assay [4], 0.776 Ka relative to the best site of the variant; in assay [5] it was 0.379 Ka relative to the best site of the variant.

In the case of ATGGCCCGTTTTGCTAAAT, the binding signal in assay [1] is 0.293 Ka relative to the best site of the variant; in assay [2], 0.811 Ka relative to the best site of the variant; in assay [3], 1 Ka relative to the best site of the variant; in assay [4], 0.552 Ka relative to the best site of the variant; in assay [5], 0.382 Ka relative to the best site of the variant.

Consider ATGAATCGTTTTGCTAAAT, for which the binding signal was 0.215 Ka relative to the best site of the variant in assay [1]; 0.091 Ka relative to the best site of the variant in assay [2]; 0.214 Ka relative to the best site of the variant in assay [3]; 0.481 Ka relative to the best site of the variant in assay [4]; 0.309 Ka relative to the best site of the variant in assay [5].

Take ATGGGACGTTTTGCTAAAT: the binding signal in assay [1] is 0.34 Ka relative to the best site of the variant; in assay [2], 0.136 Ka relative to the best site of the variant; in assay [4], 0.498 Ka relative to the best site of the variant; in assay [5], 0.361 Ka relative to the best site of the variant.

In the case of ATGCTCCGTTTTGCTAAAT, the binding signal in assay [1] is 0.244 Ka relative to the best site of the variant; in assay [2] it was 0.108 Ka relative to the best site of the variant; in assay [3], 0.201 Ka relative to the best site of the variant; in assay [4] it was 0.548 Ka relative to the best site of the variant; in assay [5] it was 0.445 Ka relative to the best site of the variant.

As to ATGTATCGTTTTGCTAAAT, the binding signal was 0.282 Ka relative to the best site of the variant in assay [1]; 0.121 Ka relative to the best site of the variant in assay [2]; 0.902 Ka relative to the best site of the variant in assay [3]; 0.221 Ka relative to the best site of the variant in assay [4]; 0.432 Ka relative to the best site of the variant in assay [5].

As for ATGGAGCGTTTTGCTAAAT, the binding signal in assay [1] is 0.262 Ka relative to the best site of the variant; in assay [2] it was 0.119 Ka relative to the best site of the variant; in assay [3], 0.191 Ka relative to the best site of the variant; in assay [4], 0.506 Ka relative to the best site of the variant; in assay [5], 0.392 Ka relative to the best site of the variant.

ATGCATCGTTTTGCTAAAT: the binding signal was 0.317 Ka relative to the best site of the variant in assay [1]; 0.112 Ka relative to the best site of the variant in assay [2]; 0.186 Ka relative to the best site of the variant in assay [3]; 0.449 Ka relative to the best site of the variant in assay [4]; 0.422 Ka relative to the best site of the variant in assay [5].

Take ATGCTGCGTTTTGCTAAAT: the binding signal in assay [1] was 0.442 Ka relative to the best site of the variant; in assay [2], 0.169 Ka relative to the best site of the variant; in assay [4], 0.521 Ka relative to the best site of the variant; in assay [5] it was 0.588 Ka relative to the best site of the variant.

With ATGTCCCGTTTTGCTAAAT, the binding signal is 0.181 Ka relative to the best site of the variant in assay [1]; 1 Ka relative to the best site of the variant in assay [2]; 0.848 Ka relative to the best site of the variant in assay [3]; 0.233 Ka relative to the best site of the variant in assay [4]; 0.399 Ka relative to the best site of the variant in assay [5].

In the case of ATGCGACGTTTTGCTAAAT, the binding signal was 0.369 Ka relative to the best site of the variant in assay [1]; 0.148 Ka relative to the best site of the variant in assay [2]; 0.24 Ka relative to the best site of the variant in assay [3]; 0.43 Ka relative to the best site of the variant in assay [4]; 0.589 Ka relative to the best site of the variant in assay [5].

For ATGTCACGTTTTGCTAAAT, the binding signal is 0.38 Ka relative to the best site of the variant in assay [1]; 0.819 Ka relative to the best site of the variant in assay [2]; 0.306 Ka relative to the best site of the variant in assay [3]; 0.302 Ka relative to the best site of the variant in assay [4]; 0.461 Ka relative to the best site of the variant in assay [5].

In the case of ATGGATCGTTTTGCTAAAT, the binding signal in assay [1] was 0.224 Ka relative to the best site of the variant; in assay [2] it was 0.112 Ka relative to the best site of the variant; in assay [3], 0.202 Ka relative to the best site of the variant; in assay [4], 0.393 Ka relative to the best site of the variant; in assay [5], 0.365 Ka relative to the best site of the variant.

Regarding ATGCAACGTTTTGCTAAAT, the binding signal was 0.365 Ka relative to the best site of the variant in assay [1]; 0.142 Ka relative to the best site of the variant in assay [2]; 0.188 Ka relative to the best site of the variant in assay [3]; 0.461 Ka relative to the best site of the variant in assay [4]; 0.501 Ka relative to the best site of the variant in assay [5].

In the case of ATGGGCCGTTTTGCTAAAT, the binding signal is 0.236 Ka relative to the best site of the variant in assay [1]; 0.147 Ka relative to the best site of the variant in assay [2]; 0.196 Ka relative to the best site of the variant in assay [3]; 0.575 Ka relative to the best site of the variant in assay [4]; 0.368 Ka relative to the best site of the variant in assay [5].

The record behind these values is paper PMC3315485, “Probing the Informational and Regulatory Plasticity of a Transcription Factor DNA–Binding Domain”.
